Activity calls are given as the source filed them. Rule for the calls: active = hit-call score of the fitted dose curve at least 0.9, where 1 is the maximum; inactive = score below 0.9.
Assays:
Settings in all cases: mRNA level, 48 h; actives raise or lower the signal
[1] = read-out: Insulin Like Growth Factor 1 (IGF1), IGF1 (gene 3479); experiment: LTEA_HepaRG_IGF1: Life Technologies and Expression Analysis (LTEA) Assay for Insulin Like Growth Factor 1 (IGF1) using HepaRG (AID 2283506)
In short: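 HepaRG, plated 48 h, then switched to serum-free induction media; test chemical 8-pt half-log from 100 uM (0.5% DMSO), duplicate, 48 h. Lysis in RLT, TaqMan qRT-PCR, norm. ACTB/GAPDH/POLR2A. Bidirectional fit vs DMSO.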

[2] = read-out: Intercellular Adhesion Molecule 1 (ICAM1), ICAM1 (gene 3383); experiment: LTEA_HepaRG_ICAM1: Life Technologies and Expression Analysis (LTEA) Assay for Intercellular Adhesion Molecule 1 (ICAM1) using HepaRG (AID 2283507)
In short: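 HepaRG, 48 h exposure, 8-pt half-log series from 100 uM, 0.5% DMSO vehicle, duplicates. Readout: TaqMan qRT-PCR mRNA, housekeeping-normalized (ACTB/GAPDH/POLR2A). Bidirectional curve fit vs DMSO baseline.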

[3] = read-out: Insulin-like growth factor-binding protein 1 (IGFBP1), IGFBP1 (gene 3484); experiment: LTEA_HepaRG_IGFBP1: Life Technologies and Expression Analysis (LTEA) Assay for Insulin-like growth factor-binding protein 1 (IGFBP1) using HepaRG (AID 2283508)
In short: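 qRT-PCR mRNA read-out (TaqMan, Fluidigm array), normalised to three housekeeping genes; HepaRG cells, 48 h exposure, 8-pt half-log series from 100 uM, 0.5% DMSO vehicle; bidirectional curve fit vs DMSO baseline.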

[4] = read-out: Interleukin 6 (IL6), IL6 (gene 3569); experiment: LTEA_HepaRG_IL6: Life Technologies and Expression Analysis (LTEA) Assay for Interleukin 6 (IL6) using HepaRG (AID 2283509)
In short: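 Differentiated human HepaRG cells, plated 48 h then switched to serum-free induction medium, were exposed in duplicate for 48 h to eight half-log concentrations up to 100 uM in 0.5% DMSO. IL6 mRNA measured by qRT-PCR, normalized to ACTB/GAPDH/POLR2A.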

[5] = read-out: Interleukin 6 Receptor (IL6R), IL6R (gene 3570); experiment: LTEA_HepaRG_IL6R: Life Technologies and Expression Analysis (LTEA) Assay for Interleukin 6 Receptor (IL6R) using HepaRG (AID 2283510)
In short: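 Readout is IL6R transcript level by TaqMan qRT-PCR, normalized to three housekeeping genes and fitted bidirectionally against 0.5% DMSO controls. Human HepaRG cells received chemicals for 48 h in serum-free induction medium, highest concentration 100 uM.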

[6] = read-out: Potassium channel subfamily K member 1 (KCNK1), KCNK1 (gene 3775); experiment: LTEA_HepaRG_KCNK1: Life Technologies and Expression Analysis (LTEA) Assay for Potassium channel subfamily K member 1 (KCNK1) using HepaRG (AID 2283511)
In short: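 Differentiated human HepaRG cells in serum-free induction medium were exposed in duplicate for 48 h to 8 half-log concentrations up to 100 uM in 0.5% DMSO. KCNK1 mRNA was measured by TaqMan qRT-PCR, normalized to ACTB, GAPDH and POLR2A, and fitted bidirectionally versus DMSO.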

[7] = read-out: Keratin 19 (KRT19), KRT19 (gene 3880); experiment: LTEA_HepaRG_KRT19: Life Technologies and Expression Analysis (LTEA) Assay for Keratin 19 (KRT19) using HepaRG (AID 2283512)
In short: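 HepaRG, 48 h chemical exposure, 8-pt half-log CRC from 100 uM, 0.5% DMSO vehicle, duplicates. Readout: TaqMan qRT-PCR of KRT19 mRNA, housekeeping-normalized (ACTB/GAPDH/POLR2A). Bidirectional fit vs DMSO baseline.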

[8] = read-out: JUN Transcription Factor, JUN (gene 3725); experiment: LTEA_HepaRG_JUN: Life Technologies and Expression Analysis (LTEA) Assay for JUN Transcription Factor using HepaRG (AID 2283513)
In short: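 Cells plated 48 h, medium switched to serum-free induction medium, then dosed 48 h (100 uM top, half-log dilutions, 0.5% DMSO). RNA isolated; JUN measured by qRT-PCR against three housekeeping genes; gain or loss fitted relative to DMSO.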

[9] = read-out: Lipase C (LIPC), LIPC (gene 3990); experiment: LTEA_HepaRG_LIPC: Life Technologies and Expression Analysis (LTEA) Assay for Lipase C (LIPC) using HepaRG (AID 2283514)
In short: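 Differentiated human HepaRG cells in serum-free induction medium were exposed in duplicate for 48 h to eight concentrations (top 100 uM, half-log steps, 0.5% DMSO). LIPC mRNA was quantified by TaqMan qRT-PCR, normalized to ACTB, GAPDH and POLR2A, with bidirectional fitting versus DMSO.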

[10] = read-out: Lipoprotein lipase (LPL), LPL (gene 4023); experiment: LTEA_HepaRG_LPL: Life Technologies and Expression Analysis (LTEA) Assay for Lipoprotein lipase (LPL) using HepaRG (AID 2283515)
In short: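 Differentiated human HepaRG cells in serum-free induction medium were exposed in duplicate for 48 h to eight half-log concentrations (top 100 uM) in 0.5% DMSO. LPL mRNA was quantified by TaqMan qRT-PCR, normalized to ACTB, GAPDH and POLR2A.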

Measured: AC50

CC(=O)O[C@]1(C(C)=O)CC[C@H]2[C@@H]3C=C(Cl)C4=CC(=O)[C@@H]5C[C@@H]5[C@]4(C)[C@H]3CC[C@@]21C
inactive: [2] | [4] | [5] | [6] | [8] | [9]
active: [1] 50 µM | [3] 50 µM | [7] 17.9 µM | [10] 13.3 µM

Cc1c(C)c2c(c(C)c1O)CCC(C)(COc1ccc(CC3SC(=O)NC3=O)cc1)O2 (stereo not given)
inactive: [2] | [6] | [7]
active: [1] 68.5 µM | [3] 50 µM | [4] 88.2 µM | [5] 92.9 µM | [8] 70.9 µM | [9] 25.1 µM | [10] 4.12 µM

O=C1O[C@H]([C@H](O)CO)C(O)=C1O
inactive: [1] | [2] | [3] | [4] | [5] | [6] | [7] | [8] | [9] | [10]

CC(=O)OCC(COC(C)=O)OC(C)=O
inactive: [1] | [2] | [3] | [4] | [5] | [6] | [7] | [8] | [9] | [10]

NC(=Nc1ccccc1)Nc1ccccc1
inactive: [1] | [2] | [4] | [5] | [6] | [7] | [8] | [9] | [10]
active: [3] 13.2 µM

COC(=O)CCCC(=O)OC
inactive: [1] | [2] | [3] | [4] | [5] | [6] | [7] | [8] | [9] | [10]

OCC(O)CO
inactive: [1] | [2] | [3] | [4] | [5] | [6] | [7] | [8] | [9] | [10]

CS(=O)(=O)c1ccc([C@@H](C[C@H]2CCC(=O)C2)C(=O)Nc2cnccn2)cc1Cl
active: [1] 1.24 µM | [2] 1.48 µM | [3] 2.29 µM | [5] 16.8 µM | [6] 1.4 µM | [9] 1.08 µM | [10] 0.934 µM
inactive: [4] | [7]

CCCCC(CC)CO (stereo not given)
inactive: [1] | [2] | [3] | [4] | [5] | [6] | [7] | [9] | [10]

Cc1occc(=O)c1O
inactive: [1] | [2] | [3] | [5] | [6] | [7] | [8] | [9] | [10]

C=CCc1ccc(OC)c(OC)c1
inactive: [1] | [2] | [3] | [5] | [6] | [7] | [8] | [9] | [10]

C=CCCCCCCCCCCCC
inactive: [1] | [2] | [3] | [4] | [5] | [6] | [7] | [9] | [10]

CCc1nc(N)nc(N)c1-c1ccc(Cl)cc1
inactive: [2] | [6] | [8]
active: [1] 11.8 µM | [3] 57.7 µM | [5] 26.7 µM | [7] 75.5 µM | [9] 68.6 µM | [10] 75.1 µM

CCCCCCCCCCCCCCOS(=O)(=O)O
inactive: [2] | [3] | [4] | [5] | [6] | [7] | [9] | [10]
active: [1] 24.6 µM

NC=O
inactive: [1] | [2] | [3] | [4] | [5] | [6] | [7] | [9] | [10]

CCCC[C@H]1CN(CC2CCOCC2)C(=O)OC12CCN(C1(C)CCN(C(=O)c3c(C)ncnc3C)CC1)CC2
inactive: [1] | [2] | [3] | [4] | [5] | [6] | [7] | [9] | [10]

Cc1cc(SC2=C(O)C[C@@](CCc3ccc(N)cc3)(C(C)C)OC2=O)c(C(C)(C)C)cc1CO
inactive: [2] | [3] | [4] | [5] | [6] | [7] | [9] | [10]
active: [1] 4.02 µM

Cc1ccc(-c2cc(C(F)(F)F)nn2-c2ccc(S(N)(=O)=O)cc2)cc1
active: [1] 81.3 µM | [2] 50 µM | [4] 81.4 µM | [10] 87.4 µM
inactive: [3] | [5] | [6] | [7] | [9]

CSc1ccc(Oc2ccc(S(N)(=O)=O)cc2CN(C)C)cc1C
active: [3] 69.7 µM | [4] 88.2 µM | [7] 50 µM | [10] 77 µM
inactive: [1] | [2] | [5] | [6] | [9]

O=Cc1ccccc1C=O
inactive: [1] | [2] | [3] | [4] | [5] | [6] | [7] | [9] | [10]

NCCOCCOCCN
inactive: [1] | [2] | [3] | [5] | [6] | [7] | [8] | [9] | [10]

C/C=C/c1ccc(OC)cc1
inactive: [1] | [2] | [3] | [4] | [5] | [6] | [7] | [9] | [10]

Source: PubChem BioAssay (EPA / NIEHS)
